Reference: PubChem BioAssay (Tox21)
Where “and” joins values, the source holds several entries; their conditions need not be identical. Equal values may be shown once. Records with an inconclusive call do not appear. Entries that show only a call come without a potency. More than one record can exist for a structure, and the calls need not agree. Calls of active or inactive are those of the source. Unless noted, calls follow the shape of the dose curve; as a rule, active = well fitted cell-killing curve with a large enough effect in the repeat runs; inconclusive = weak or mixed curves, or effect the other way; inactive = flat fitted curve, though single readings scatter.

biological target: Estrogen receptor beta (Homo sapiens) (UniProt Q92731); assay: qHTS assay to identify small molecule agonists of the estrogen receptor beta (ER-beta) signaling pathway (AID 1259377; active = well fitted activation curve with a large enough effect in the signal ratio in the repeat runs, not every such curve was filed as active; the % refers to the signal ratio); conditions: ER-beta-UAS-bla HEK293T, beta-lactamase FRET ratio, 16 h; series mostly up to 92.4 µM
Procedure, shortened: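 ER-beta-UAS-bla HEK293T (GripTite) cells carrying a UAS-driven beta-lactamase reporter, in medium with 2% charcoal-stripped FBS, were exposed to compounds for 16 hr at 37C; LiveBLAzer B/G FRET substrate was then added and fluorescence read after 2 hours at room temperature.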

Estrogen receptor beta (Homo sapiens), sequence (Q92731 whole entry, looked up): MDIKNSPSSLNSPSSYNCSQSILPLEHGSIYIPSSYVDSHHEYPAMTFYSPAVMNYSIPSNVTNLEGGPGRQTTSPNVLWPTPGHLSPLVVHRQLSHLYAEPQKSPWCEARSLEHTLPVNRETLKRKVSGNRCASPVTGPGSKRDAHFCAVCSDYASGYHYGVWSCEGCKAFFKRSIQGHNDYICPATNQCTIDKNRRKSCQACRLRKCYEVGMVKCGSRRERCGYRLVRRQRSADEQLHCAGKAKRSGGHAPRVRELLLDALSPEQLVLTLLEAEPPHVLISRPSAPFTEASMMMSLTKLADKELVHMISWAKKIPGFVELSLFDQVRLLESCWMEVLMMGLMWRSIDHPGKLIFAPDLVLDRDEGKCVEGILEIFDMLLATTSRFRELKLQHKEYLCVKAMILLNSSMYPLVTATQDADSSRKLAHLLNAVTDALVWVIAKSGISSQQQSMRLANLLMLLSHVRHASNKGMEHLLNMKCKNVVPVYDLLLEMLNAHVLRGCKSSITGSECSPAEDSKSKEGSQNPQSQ

Compound | Potency
COc1ccc(C(Cl)=C(c2ccc(OC)cc2)c2ccc(OC)cc2)cc1 | inactive
NS(=O)(=O)c1cc2c(cc1Cl)NCNS2(=O)=O | inactive
CCc1nc(N)nc(N)c1-c1ccc(Cl)cc1 | inactive
CCCCOC(=O)c1ccc(O)cc1 | inactive
CCOc1ccc(NC(C)=O)cc1 | inactive
CCN(CC)C(=O)c1cccc(C)c1 | inactive
CCCCCCCC(=O)OCC(COC(=O)CCCCCCC)OC(=O)CCCCCCC | inactive
NC(=O)c1cccnc1 | inactive
CN(C)CCOC(c1ccccc1)c1ccccc1 | inactive
Cc1c(C(=O)O)c(O)cc2c1C(=O)c1c(O)c([C@@H]3O[C@H](CO)[C@@H](O)[C@H](O)[C@H]3O)c(O)c(O)c1C2=O | inactive
CCCCCCCCCCCCCCCC[N+](C)(C)Cc1ccccc1 | inactive
O=S1(=O)OC(c2ccc(O)cc2)(c2ccc(O)cc2)c2ccccc21 | inactive
CC(C)C(=O)Nc1ccc([N+](=O)[O-])c(C(F)(F)F)c1 | inactive

biological target: Estrogen receptor beta (Homo sapiens) (UniProt Q92731); assay: qHTS assay to identify small molecule antagonists of the estrogen receptor beta (ER-beta) signaling pathway (AID 1259378; active = well fitted inhibition curve with a large enough effect in the signal ratio in the repeat runs, not every such curve was filed as active; the % refers to the signal ratio; also: potency is read from the fitted curve at half-maximal effect); conditions: ER-beta-UAS-bla HEK293T, beta-lactamase FRET ratio, 16 h; series mostly up to 92.4 µM
Procedure, shortened: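 Antagonist mode: compounds added to beta-lactamase reporter HEK293T ER-beta-UAS cells stimulated with E2 (1nM final), 16 hr at 37C. LiveBLAzer B/G FRET substrate, 2 hours room temperature, fluorescence read-out.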

Compound | Potency
COc1ccc(C(Cl)=C(c2ccc(OC)cc2)c2ccc(OC)cc2)cc1 | 433 nM (active) and 668 nM (active)
NS(=O)(=O)c1cc2c(cc1Cl)NCNS2(=O)=O | inactive
CCCCOC(=O)c1ccc(O)cc1 | 19.3 µM (active)
CCOc1ccc(NC(C)=O)cc1 | inactive
CCN(CC)C(=O)c1cccc(C)c1 | inactive
CCCCCCCC(=O)OCC(COC(=O)CCCCCCC)OC(=O)CCCCCCC | inactive
NC(=O)c1cccnc1 | inactive
CN(C)CCOC(c1ccccc1)c1ccccc1 | inactive
Cc1c(C(=O)O)c(O)cc2c1C(=O)c1c(O)c([C@@H]3O[C@H](CO)[C@@H](O)[C@H](O)[C@H]3O)c(O)c(O)c1C2=O | inactive
O=S1(=O)OC(c2ccc(O)cc2)(c2ccc(O)cc2)c2ccccc21 | inactive
CC(C)C(=O)Nc1ccc([N+](=O)[O-])c(C(F)(F)F)c1 | 54.5 µM (active) and inactive

system: not listed separately; assay: qHTS assay to identify small molecule agonists of the androgen receptor (AR) signaling pathway in the presence of an antagonist - cell viability counter screen (AID 1259379); conditions: MDA-kb2 viability, CellTiter-Fluor, 16 h; series mostly up to 92.4 µM; also: nearly all actives have a fitted effect of over 25% in size; also: potency is read from the fitted curve at half-maximal effect
Procedure, shortened: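 MDA-kb2 viability measured by CellTiter-Fluor fluorescence in the same wells as the luciferase signal; nilutamide 3.0uM final; 15-point compound titration; 16 hr at 37C.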

Compound | Potency
COc1ccc(C(Cl)=C(c2ccc(OC)cc2)c2ccc(OC)cc2)cc1 | inactive
NS(=O)(=O)c1cc2c(cc1Cl)NCNS2(=O)=O | inactive
COc1ccc2c(c1)c(CC(=O)O)c(C)n2C(=O)c1ccc(Cl)cc1 | inactive
O=c1[nH]cnc2c1ncn2[C@H]1CC[C@@H](CO)O1 | inactive
Cc1ncc([N+](=O)[O-])n1CCO | inactive
CCc1nc(N)nc(N)c1-c1ccc(Cl)cc1 | inactive
CN(C)C(=O)Nc1ccc(Cl)c(Cl)c1 | inactive
CCCCOC(=O)c1ccc(O)cc1 | inactive
CC12CCC(CC1)C(C)(C)O2 | inactive
CCOc1ccc(NC(C)=O)cc1 | inactive
CCCCC1(COC(=O)CCC(=O)O)C(=O)N(c2ccccc2)N(c2ccccc2)C1=O | inactive
CCCc1cc(=O)[nH]c(=S)[nH]1 | inactive
CCOC(N)=O | inactive
CCN(CC)C(=O)c1cccc(C)c1 | inactive
CCCCCCCC(=O)OCC(COC(=O)CCCCCCC)OC(=O)CCCCCCC | inactive
O=C1OC2(c3ccccc31)c1cc(Br)c(O)c(Br)c1Oc1c2cc(Br)c(O)c1Br | 7.81 µM (active) and 22.3 µM (active) and 11.9 µM (active)
NC(=O)c1cccnc1 | inactive
CN1[C@@H]2CC(OC(=O)[C@H](CO)c3ccccc3)C[C@H]1[C@@H]1O[C@@H]12 (stereo not given in full) | inactive
CN(C)CCOC(c1ccccc1)c1ccccc1 | inactive
CC(=O)CCC(=O)O | inactive
Cc1c(C(=O)O)c(O)cc2c1C(=O)c1c(O)c([C@@H]3O[C@H](CO)[C@@H](O)[C@H](O)[C@H]3O)c(O)c(O)c1C2=O | 18.9 µM (active) and 15.4 µM (active)
CN1CCc2cccc3c2[C@H]1Cc1ccc(O)c(O)c1-3 | 55 µM (active) and 22.8 µM (active) and 26.6 µM (active)
CCCCCCCCCCCCCCCC[N+](C)(C)Cc1ccccc1 | 35.5 µM (active) and 55.5 µM (active)
C=CCc1ccc(O)c(OC)c1 | inactive
NC(CO)(CO)CO | inactive
CS(=O)(=O)OCCCCOS(C)(=O)=O | inactive
O=S1(=O)OC(c2ccc(O)cc2)(c2ccc(O)cc2)c2ccccc21 | 30.6 µM (active) and 19.3 µM (active) and 10.6 µM (active)
CCCCCCc1ccc(O)cc1O | inactive

system: not listed separately; assay: qHTS assay to identify small molecule agonists of the estrogen receptor beta (ER-beta) signaling pathway - cell viability counter screen (AID 1259380); conditions: ER-beta-bla HEK293T viability, CellTiter-Glo luminescence, 16 h; series mostly up to 92.4 µM; also: nearly all actives have a fitted effect of over 30% in size; also: potency is read from the fitted curve at half-maximal effect
Procedure, shortened: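 Measured: luminescence from CellTiter-Glo after 30 min at room temperature, added to wells already read for the LiveBLAzer FRET reporter (2 hr substrate); ER-beta-UAS-bla HEK293T cells had 16 hr compound treatment at 37C, 5% CO2.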

Compound | Potency
COc1ccc(C(Cl)=C(c2ccc(OC)cc2)c2ccc(OC)cc2)cc1 | inactive
NS(=O)(=O)c1cc2c(cc1Cl)NCNS2(=O)=O | inactive
O=c1[nH]cnc2c1ncn2[C@H]1CC[C@@H](CO)O1 | inactive
Cc1ncc([N+](=O)[O-])n1CCO | inactive
CCc1nc(N)nc(N)c1-c1ccc(Cl)cc1 | 21.7 µM (active) and 18.8 µM (active)
CN(C)C(=O)Nc1ccc(Cl)c(Cl)c1 | inactive
CCCCOC(=O)c1ccc(O)cc1 | inactive
CC12CCC(CC1)C(C)(C)O2 | inactive
CCOc1ccc(NC(C)=O)cc1 | inactive
CCCCC1(COC(=O)CCC(=O)O)C(=O)N(c2ccccc2)N(c2ccccc2)C1=O | inactive
CCCc1cc(=O)[nH]c(=S)[nH]1 | inactive
CCOC(N)=O | inactive
CCN(CC)C(=O)c1cccc(C)c1 | inactive
CCCCCCCC(=O)OCC(COC(=O)CCCCCCC)OC(=O)CCCCCCC | inactive
O=C1OC2(c3ccccc31)c1cc(Br)c(O)c(Br)c1Oc1c2cc(Br)c(O)c1Br | inactive
NC(=O)c1cccnc1 | inactive
CN1[C@@H]2CC(OC(=O)[C@H](CO)c3ccccc3)C[C@H]1[C@@H]1O[C@@H]12 (stereo not given in full) | inactive
CN(C)CCOC(c1ccccc1)c1ccccc1 | inactive
CC(=O)CCC(=O)O | inactive
Cc1c(C(=O)O)c(O)cc2c1C(=O)c1c(O)c([C@@H]3O[C@H](CO)[C@@H](O)[C@H](O)[C@H]3O)c(O)c(O)c1C2=O | inactive
CN1CCc2cccc3c2[C@H]1Cc1ccc(O)c(O)c1-3 | 55 µM (active) and 20.4 µM (active)
CCCCCCCCCCCCCCCC[N+](C)(C)Cc1ccccc1 | 14.1 µM (active) and 22.1 µM (active) and 11.9 µM (active)
C=CCc1ccc(O)c(OC)c1 | inactive
NC(CO)(CO)CO | inactive
CS(=O)(=O)OCCCCOS(C)(=O)=O | inactive
O=S1(=O)OC(c2ccc(O)cc2)(c2ccc(O)cc2)c2ccccc21 | inactive
CC(C)C(=O)Nc1ccc([N+](=O)[O-])c(C(F)(F)F)c1 | inactive and 24.3 µM (active)
CCCCCCc1ccc(O)cc1O | 48.7 µM (active) and 48.6 µM (active)
